Data as given in PubChem BioAssay AID463173 (ICCB-Longwood Screening Facility, Harvard Medical School, 2010).
The campaign covered roughly 52,000 compounds. About 1,700 (3.3%) were called active. Rule as the data show it: active = survival mostly below about 52% (no sharp cut-off); inactive = mostly above about 56%. Only a selection was taken, and actives are over-represented in it overall.

These molecules were tested on Wild type (assay: growth inhibition of S. aureus wild type versus tarO mutant, primary screen, teichoic acid synthesis inhibitors, RN4220, OD600 (AID 463173)). Conditions: S. aureus RN4220 wild type/DeltatarO growth, OD600, 18 h, hits give low values, screened at 18.75 µg/mL (by protocol).

Row | Compound | survival
1 | Cc1ccc2nc(-c3ccc(O)cc3)c(Nc3ccc(Cl)cc3)n2c1 | 69% (inactive)
2 | Cc1ccc(C(Nc2ccccn2)c2ccc3cccnc3c2O)cc1 (stereo unspecified) | 6% (active)
3 | Cc1ccc(OCc2cc(=O)n3c4c(sc3n2)CCCC4)cc1C | 80% (inactive)
4 | Cc1ccc(S(=O)(=O)c2nc(-c3cccc(C)c3)oc2N2CCN(c3ccccc3)CC2)cc1 | 117% (inactive)
5 | Cc1ccc(S(=O)(=O)NCC(c2ccc(N(C)C)cc2)N2CCc3ccccc32)cc1 (stereo unspecified) | -2% (active)
6 | Cc1ccccc1-c1nc(CS(=O)CC(=O)N2CCN(c3cc(Cl)ccc3C)CC2)c(C)o1 (stereo unspecified) | 10% (active)
7 | Cc1cc(C)cc(OCc2ccc(C(=O)Nc3ccccc3F)o2)c1 | 72% (inactive)
8 | O=C(CSc1nc2cc(C(=O)NC3CCCC3)ccc2c(=O)n1CC1CCCO1)c1cccc(Cl)c1 (stereo unspecified) | -3% (active)
9 | COc1ccccc1N1CCN(c2ncc3c(n2)CCN(Cc2ccccc2F)C3)CC1 | 67% (inactive)
10 | COc1ccc(CNC(=O)c2ccc3nc(CCc4ccccc4)oc3c2)cc1OC | 71% (inactive)
11 | CCOC(=O)c1c(C)[nH]c(C)c1S(=O)(=O)NCC(=O)Nc1cc(Cl)ccc1OC | -6% (active)
12 | Cc1cccc(OCC(=O)Nc2c(C(=O)N3CCN(c4ccccc4)CC3)oc3ccccc23)c1 | 86% (inactive)
13 | COc1ccc(CCNC(=O)CCc2c(C)c3cc4c(C)coc4c(C)c3oc2=O)cc1OC | 105% (inactive)
14 | Cc1ccc(NC(=O)c2cc(S(=O)(=O)NC3CCCCC3)ccc2F)cc1Cl | -6% (active)
15 | COc1cc2ccccc2cc1C(=O)Nc1ccc2oc(-c3ccc(F)cc3Cl)nc2c1 | 69% (inactive)
16 | Cc1ccnc(N2CCC(C(=O)NCc3ccc(F)cc3)CC2)n1 | 105% (inactive)
17 | CCOc1ccc(NS(=O)(=O)c2ccc3[nH]cc(C(=O)N(C)Cc4ccccc4)c(=O)c3c2)cc1 | 1% (active)
18 | COCCCNC(=O)C1CCN(c2ncnc3c2nc2n3CCCCC2)CC1 | 89% (inactive)
19 | CC(=O)NCCc1nc2ccccc2n1CCCCOc1ccc(Cl)cc1 | 95% (inactive)
20 | NC(=O)c1ccccc1NC(=O)c1ccc(-c2ccc(Br)cc2)o1 | 95% (inactive)
21 | CCOC(=O)CSc1nc2c([nH]c3ccccc32)c(=O)n1-c1ccc(OCC)cc1 | 80% (inactive)

Row | Compound | survival
22 | CC1CCCN(c2nc3nonc3nc2Nc2cccc(Cl)c2)C1 (stereo unspecified) | 0% (active)
23 | COc1ccccc1-c1nc(S(=O)(=O)c2ccccc2)c(N2CCC(C)CC2)o1 | -5% (active)
24 | COc1cc2ccccc2cc1C(=O)Nc1ccc2oc(-c3ccc(F)cc3)nc2c1 | 81% (inactive)
25 | CCn1ccc2cc(S(=O)(=O)N3CCC(C(=O)NCC(C)c4ccccc4)CC3)ccc21 (stereo unspecified) | 87% (inactive)
26 | O=C(Cn1cc(S(=O)(=O)Cc2ccccc2Cl)c2ccccc21)NCCc1ccccc1 | 65% (inactive)
27 | Clc1cccc(-c2noc3ncnc(NC4CCCCC4)c23)c1 | 79% (inactive)
28 | O=C(NCc1cccc(F)c1)c1ccc2nc(CCc3ccccc3)oc2c1 | 71% (inactive)
29 | COc1ccc(NC(=O)CN2C(=O)c3cccnc3Sc3ccccc32)cc1OC | 81% (inactive)
30 | CC(C)N(Cc1nc(-c2ccc(Cl)cc2)no1)C(=O)c1ccco1 | 76% (inactive)
31 | Cc1nn(C)c2c1c(-c1ccccc1)cc(=O)n2Cc1ccccc1F | 120% (inactive)
32 | Cc1cc(OC(=O)c2cc(-c3ccc4c(c3)OCCO4)on2)ccc1Cl | -6% (active)
33 | COc1ccc(NC(=O)CSc2ccc(-c3cccs3)nn2)cc1 | 89% (inactive)
34 | COc1cccc(C(=O)Nc2cc(-c3ccccc3)nn2-c2ccccc2)c1 | 69% (inactive)
35 | CN1c2ccccc2Oc2nnc(N3CCN(Cc4ccccc4)CC3)cc21 | 110% (inactive)
36 | O=C(NCCc1csc2nc(-c3ccccc3F)nn12)C(=O)Nc1cc(F)ccc1F | 63% (inactive)
37 | O=C(CSc1nc2c([nH]c3ccccc32)c(=O)n1-c1ccc(F)cc1)NCc1ccc(F)cc1 | 73% (inactive)
38 | CCN1CCC(N(Cc2ccc(F)cc2)C(=O)Nc2cc(Cl)ccc2C(=O)OC)CC1 | 80% (inactive)
39 | Cc1ccc(COC(=O)c2[nH]c3c(c2C)C(=O)CC(c2ccc(Cl)cc2)C3)cc1 (stereo unspecified) | 84% (inactive)
40 | CC(C)(C)C(=O)NCCc1nc2ccccc2n1CCCCOc1ccccc1 | 79% (inactive)
41 | COc1ccc(F)cc1S(=O)(=O)NCC(c1ccco1)S(=O)(=O)c1cccs1 (stereo unspecified) | 81% (inactive)
42 | Cc1cccc(CCNC(=O)Cn2ncc3c(=O)oc4ccccc4c32)c1 | 76% (inactive)

Row | Compound | survival
43 | CCCN(CCC)CCNC(=O)c1cc2c(-c3ccccc3F)nn(C)c2s1 | 97% (inactive)
44 | CCOc1ccc(-c2c(C)nn3c(C)c(C(=O)NC(C)c4ccccc4)cnc23)cc1OCC (stereo unspecified) | 75% (inactive)
45 | Cc1ccc(Cc2c(C)nc3nc(SCC(=O)NCCC(C)C)nn3c2C)cc1 | 64% (inactive)
46 | Cc1nc(SCc2cccc(Cl)c2)nc2c1CCCC2 | -8% (active)
47 | Cc1ccc(C(=O)Nc2nc(-c3nnn(-c4cccc(Cl)c4C)c3C)ns2)cc1C | 136% (inactive)
48 | COc1cccc(C(=O)N(Cc2nc(-c3ccc(Cl)cc3)no2)C(C)C)c1OC | 46% (inactive)
49 | Cc1ccc(-c2nc(CS(=O)CC(=O)NCc3ccccc3Cl)c(C)o2)cc1 (stereo unspecified) | 72% (inactive)
50 | O=C(Nc1cc(-c2nc3ccccc3o2)ccc1Cl)c1sc2c([N+](=O)[O-])cccc2c1Cl | 96% (inactive)
51 | CC(=O)N(Cc1cccnc1)c1nc2c(C)c(C)ccc2s1 | 71% (inactive)
52 | CCOc1ccc(NC(=O)c2c(Nc3ccccc3C)sc(C(=O)c3ccccc3)c2N)cc1 | 83% (inactive)
53 | CCc1ccc(N2CC(c3nnc(NC(=O)c4ccco4)s3)CC2=O)cc1 (stereo unspecified) | 78% (inactive)
54 | Cc1ccc(NC(=O)CCc2c(C)nc3nc(C)nn3c2C)c(Cl)c1 | 70% (inactive)
55 | Fc1ccc(-n2ncc3c(NCCC4=CCCCC4)ncnc32)cc1 | 59% (inactive)
56 | CC(C)c1ccc(Nc2c(-c3ccsc3)nc3ccc(Cl)cn23)cc1 | 95% (inactive)
57 | COc1ccccc1OCCn1c(COc2cc(C)ccc2C)nc2ccccc21 | 87% (inactive)
58 | COc1ccccc1C(=O)Nc1ccc2nc(SCC(=O)N(C)c3ccccc3)sc2c1 | 84% (inactive)
59 | COc1c(C)cccc1C(=O)Nc1cccc2ccc(C)nc12 | -14% (active)
60 | Cc1ccc(S(=O)(=O)c2nc(-c3cccs3)oc2N2CCCCC2)cc1 | 50% (inactive)
61 | Cc1ccccc1Nc1c(-c2cccnc2)nc2ccc(Cl)cn12 | 81% (inactive)
